Structures are written as SMILES.

Data on 39 compounds can be found in the supplement of paper PMC3842684.

For one assay, the system named is P. falciparum NF54-pfs16-GFP late (IV-V) stage gametocytes. Description: relative % inhibition of viable gametocyte number; higher = more gametocytocidal. The settings on record: 0.5 µM; stage: late (IV-V) gametocyte; incubation 72 h. The essentials: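 NF54 pfs16-GFP gametocytes, magnet-isolated at early (I/IIa, day 2) or late (day 8) stage, were plated at 10% parasitaemia, 0.1% haematocrit in 384-well poly-D-lysine imaging plates with compound in duplicate at 5 or 0.5 µM. Plates were incubated 72 h at 37°C, 5% CO2, 5% O2, then overnight with MitoTracker Red. Confocal imaging counted elongated GFP objects with MitoTracker signal above cut-off as viable gametocytes. Relative inhibition was normalised to in-plate vehicle and positive-control wells.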
For `CCOc1cc(Cl)c(C(C)NC(=O)c2cccc(OC)c2)cc1OCC` (stereo not drawn), the relative % inhibition is -6.93%.

Turning to `COc1ccc(-c2cn3c(C(=O)Nc4ccccc4Cl)c(-c4ccccc4)c4c3n2CCCC4)cc1`, the relative % inhibition came to 4.28%.

For the compound `CCOC(=O)c1cnc2ccc(CC)cc2c1O`, the relative % inhibition was determined as 73.6%.

For the compound `Cc1ccc(Cn2c(N3CCC(C(=O)NCc4cccs4)CC3)nc3ccccc32)cc1`, the relative % inhibition turned out to be 5.62%.

Consider `Cc1cc(Nc2ccc(OCc3ccccc3)cc2)nc2cc(O)ccc12`, for which the relative % inhibition amounted to 35.1%.

On to `FC(F)(F)c1cccc(Nc2nc3ccccc3nc2Nc2cccc(C(F)(F)F)c2)c1`, for which the relative % inhibition was 105%.

As for `CC(C)c1ccc(CNCC(O)c2ccccc2)cc1` (stereo not drawn), the relative % inhibition was found to be 17.3%.

Take `COC(=O)c1ccc(C2C3=C(O)CC(c4ccc(F)cc4)CC3=Nc3ccccc3N2C(=O)c2ccccc2)cc1` (stereo not drawn): the relative % inhibition was found to be 88.6%.

On to `CCn1nc(-c2ccc(C(=O)OC)cc2)nc2c(=O)n(C)c(=O)nc1-2`, for which the relative % inhibition worked out at 68%.

With `CCCCC(O)(c1ccc(Cl)cc1)C(CN1CCOCC1)c1ccc(Cl)cc1` (stereo not drawn), the relative % inhibition was -3.8%.

`COC(=O)c1ccc(Cl)c2c1C1C=CCC1C(c1cccc3ccccc13)N2` (stereo not drawn): the relative % inhibition was -9.69%.

Take `COc1cccc(NC(=O)[C@H](C(C)C)n2c(=O)[nH]c3ccccc3c2=O)c1`: the relative % inhibition stood at 35%.

As to `CCc1ccc(Nc2cc(C)c3ccc(O)cc3n2)cc1`, the relative % inhibition was 16.3%.

As to `O=C(Nc1ccc(F)c(Cl)c1)Nc1ccc(Cl)c(Cl)c1`, the relative % inhibition amounted to 18.8%.

With `O=C(Nc1cccc(C2=NCCN2)c1)Nc1cccc(C2=NCCN2)c1`, the relative % inhibition stood at 10.7%.

As for `O=C(Nc1ccccc1O)c1ccc(Oc2cccc(C(=O)Nc3ccccc3O)c2)cc1`, the relative % inhibition came to 14.1%.

Consider `O=C1CC(O)(C(F)(F)C(F)(F)F)Oc2ccccc21` (stereo not drawn), for which the relative % inhibition is -15.1%.

For the compound `Cc1ccc2nc(C)cc(Nc3cccc(C(F)(F)F)c3)c2c1`, the relative % inhibition was determined as 26.7%.

For the compound `CCOC(=O)c1cnc2c(C)cccc2c1Nc1ccc(C(C)=O)cc1`, the relative % inhibition is 7.91%.

In the case of `c1ccc2c(NCCc3c[nH]c4ccccc34)c3ccccc3nc2c1`, the relative % inhibition is -14.3%.

On to `O=C(NC1CCN(Cc2ccccc2)CC1)c1cc(-c2cccnc2)nc2ccc(Cl)cc12`, for which the relative % inhibition was -30.4%.

For the compound `CCCCCCn1c(=N)n(CC(O)COc2cccc(C)c2)c2ccccc21` (stereo not drawn), the relative % inhibition is -12.2%.

As for `CN1CCN(c2c3c(c(C#N)c4nc5ccccc5n24)CCC3)CC1`, the relative % inhibition is -1.94%.

On to `Fc1ccc2[nH]c3c(NCCCN4CCOCC4)ncnc3c2c1`, for which the relative % inhibition was -16.8%.

`CCOc1ccc(-n2cc(-c3ccccc3)c3c(SCc4cc(C)ccc4C)ncnc32)cc1`: the relative % inhibition is 11.3%.

For `Cc1ccc(S(=O)(=O)c2c(COC(=O)c3cccc(C)c3)c(-c3ccccc3)nn2C)cc1`, the relative % inhibition came to 18.5%.

Regarding `CCOC(=O)c1c(C)n(-c2ccc(Cl)cc2)c2ccc(OC(=O)C=Cc3ccccc3)cc12`, the relative % inhibition came to 11.1%.

In the case of `Cc1ccc2c(C)nc(Nc3nc(C)cc(-c4ccccc4)n3)nc2c1`, the relative % inhibition came to 111%.

In the case of `Cc1sc(NC(=O)c2ccccc2)c(C(c2cccs2)N2CCN(c3ccccc3)CC2)c1C` (stereo not drawn), the relative % inhibition stood at 43.3%.

As for `FC(F)(F)c1cccc(CNC2CCN(CCc3ccccc3)CC2)c1`, the relative % inhibition was found to be 1.32%.

`Cc1nc2ccccc2c(O)c1CC=C(Cl)Cl`: the relative % inhibition was 33.4%.

Consider `COc1ccc(NC(=O)C2c3ccccc3C(=O)N(CC(C)C)C2c2cccs2)cc1` (stereo not drawn), for which the relative % inhibition was 25.7%.

Turning to `COc1ccccc1N1CCN(C(CNS(=O)(=O)c2ccc(Cl)cc2)c2cccnc2)CC1` (stereo not drawn), the relative % inhibition is -0.978%.

Regarding `CCOc1cc2c(cc1OCC)C(c1cc(Cl)ccc1O)NCC2` (stereo not drawn), the relative % inhibition amounted to 19%.

As to `CCCCc1c(C)nc2c(OC)cccc2c1O`, the relative % inhibition stood at 35.7%.

As for `CCOc1ccc(Nc2ccnc3cc(Cl)ccc23)cc1`, the relative % inhibition was found to be 14.7%.

Regarding `O=C(NCc1ccco1)C1CCN(S(=O)(=O)c2ccc(Cl)cc2)CC1`, the relative % inhibition worked out at 18.1%.

Take `Cc1cc(Nc2ccc3ccccc3c2)n2ncnc2n1`: the relative % inhibition came to 1.55%.

Consider `O=C(Nc1ccc(Cl)cc1)N1CCN(c2ccc3nncn3n2)CC1`, for which the relative % inhibition is 4.09%.

The same assay, now with this note: 5 µM; stage: late (IV-V) gametocyte; incubation 72 h.
Turning to `CCOc1cc(Cl)c(C(C)NC(=O)c2cccc(OC)c2)cc1OCC` (stereo not drawn), the relative % inhibition is 41.6%.

On to `COc1ccc(-c2cn3c(C(=O)Nc4ccccc4Cl)c(-c4ccccc4)c4c3n2CCCC4)cc1`, for which the relative % inhibition is 22.5%.

Turning to `CCOC(=O)c1cnc2ccc(CC)cc2c1O`, the relative % inhibition came to 79.8%.

`Cc1ccc(Cn2c(N3CCC(C(=O)NCc4cccs4)CC3)nc3ccccc32)cc1`: the relative % inhibition came to 23.8%.

Take `Cc1cc(Nc2ccc(OCc3ccccc3)cc2)nc2cc(O)ccc12`: the relative % inhibition came to 78.3%.

`FC(F)(F)c1cccc(Nc2nc3ccccc3nc2Nc2cccc(C(F)(F)F)c2)c1`: the relative % inhibition was found to be 103%.

Regarding `CC(C)c1ccc(CNCC(O)c2ccccc2)cc1` (stereo not drawn), the relative % inhibition amounted to 39.8%.

For the compound `COC(=O)c1ccc(C2C3=C(O)CC(c4ccc(F)cc4)CC3=Nc3ccccc3N2C(=O)c2ccccc2)cc1` (stereo not drawn), the relative % inhibition was 98.4%.

With `CCn1nc(-c2ccc(C(=O)OC)cc2)nc2c(=O)n(C)c(=O)nc1-2`, the relative % inhibition is 76.7%.

Regarding `CCCCC(O)(c1ccc(Cl)cc1)C(CN1CCOCC1)c1ccc(Cl)cc1` (stereo not drawn), the relative % inhibition worked out at 40.8%.

With `COC(=O)c1ccc(Cl)c2c1C1C=CCC1C(c1cccc3ccccc13)N2` (stereo not drawn), the relative % inhibition is 35.3%.

`COc1cccc(NC(=O)[C@H](C(C)C)n2c(=O)[nH]c3ccccc3c2=O)c1`: the relative % inhibition was 59.9%.

Take `CCc1ccc(Nc2cc(C)c3ccc(O)cc3n2)cc1`: the relative % inhibition was 56.6%.

Consider `O=C(Nc1ccc(F)c(Cl)c1)Nc1ccc(Cl)c(Cl)c1`, for which the relative % inhibition was 30.3%.

Consider `O=C(Nc1cccc(C2=NCCN2)c1)Nc1cccc(C2=NCCN2)c1`, for which the relative % inhibition was -30.3%.

Turning to `O=C(Nc1ccccc1O)c1ccc(Oc2cccc(C(=O)Nc3ccccc3O)c2)cc1`, the relative % inhibition amounted to 8.35%.

Turning to `O=C1CC(O)(C(F)(F)C(F)(F)F)Oc2ccccc21` (stereo not drawn), the relative % inhibition was determined as 4.41%.

For `Cc1ccc2nc(C)cc(Nc3cccc(C(F)(F)F)c3)c2c1`, the relative % inhibition amounted to 19.3%.

Regarding `CCOC(=O)c1cnc2c(C)cccc2c1Nc1ccc(C(C)=O)cc1`, the relative % inhibition is -0.973%.

Consider `c1ccc2c(NCCc3c[nH]c4ccccc34)c3ccccc3nc2c1`, for which the relative % inhibition worked out at 29.7%.

As for `O=C(NC1CCN(Cc2ccccc2)CC1)c1cc(-c2cccnc2)nc2ccc(Cl)cc12`, the relative % inhibition is -0.963%.

Take `CCCCCCn1c(=N)n(CC(O)COc2cccc(C)c2)c2ccccc21` (stereo not drawn): the relative % inhibition was found to be 103%.

Regarding `CN1CCN(c2c3c(c(C#N)c4nc5ccccc5n24)CCC3)CC1`, the relative % inhibition was -8.14%.

As for `Fc1ccc2[nH]c3c(NCCCN4CCOCC4)ncnc3c2c1`, the relative % inhibition stood at 22.9%.

Turning to `CCOc1ccc(-n2cc(-c3ccccc3)c3c(SCc4cc(C)ccc4C)ncnc32)cc1`, the relative % inhibition turned out to be 19.7%.

In the case of `Cc1ccc(S(=O)(=O)c2c(COC(=O)c3cccc(C)c3)c(-c3ccccc3)nn2C)cc1`, the relative % inhibition came to 20.4%.

`CCOC(=O)c1c(C)n(-c2ccc(Cl)cc2)c2ccc(OC(=O)C=Cc3ccccc3)cc12`: the relative % inhibition was 11.5%.

Consider `Cc1ccc2c(C)nc(Nc3nc(C)cc(-c4ccccc4)n3)nc2c1`, for which the relative % inhibition worked out at 113%.

Take `Cc1sc(NC(=O)c2ccccc2)c(C(c2cccs2)N2CCN(c3ccccc3)CC2)c1C` (stereo not drawn): the relative % inhibition turned out to be 77%.

As to `FC(F)(F)c1cccc(CNC2CCN(CCc3ccccc3)CC2)c1`, the relative % inhibition is -17.4%.

With `Cc1nc2ccccc2c(O)c1CC=C(Cl)Cl`, the relative % inhibition came to 49.4%.

With `COc1ccc(NC(=O)C2c3ccccc3C(=O)N(CC(C)C)C2c2cccs2)cc1` (stereo not drawn), the relative % inhibition amounted to 52.6%.

For the compound `COc1ccccc1N1CCN(C(CNS(=O)(=O)c2ccc(Cl)cc2)c2cccnc2)CC1` (stereo not drawn), the relative % inhibition came to 32.7%.

Turning to `CCOc1cc2c(cc1OCC)C(c1cc(Cl)ccc1O)NCC2` (stereo not drawn), the relative % inhibition stood at 26.7%.

Consider `CCCCc1c(C)nc2c(OC)cccc2c1O`, for which the relative % inhibition was found to be 63.9%.

For `CCOc1ccc(Nc2ccnc3cc(Cl)ccc23)cc1`, the relative % inhibition came out at 14.7%.

As to `O=C(NCc1ccco1)C1CCN(S(=O)(=O)c2ccc(Cl)cc2)CC1`, the relative % inhibition turned out to be 50%.

Regarding `Cc1cc(Nc2ccc3ccccc3c2)n2ncnc2n1`, the relative % inhibition was found to be 8.91%.

With `O=C(Nc1ccc(Cl)cc1)N1CCN(c2ccc3nncn3n2)CC1`, the relative % inhibition was -7.25%.
